MEKK3 PB1 HTS = raises or lowers MEK5 binding to the human MEKK3 PB1 domain; bead-based flow cytometry, Alexa488-MEK5 binding to MEKK3; actives lie on both sides; 0 = blocked by unlabeled MEK5, 100 = vehicle; binding response (% of control), % at 10 µM; AID 1529; actives 1.4% (n = 290,000);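 active = binding response more than 3 SD above or below the average of its plate-row segment, actives on both sides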;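 note: Alexa488 bead fluorescence after subtracting the streptavidin-only scavenger bead signal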
UBC13 polyUb = blocks human UBC13 polyubiquitin chain formation | P61088 | TR-FRET | inhibition, % at 20 µM | actives 0.47% (n = 330,000) | AID 485273; in the data active = inhibition above about 45%, passing the limit was not always enough
Target sequence (P61088 whole entry, looked up): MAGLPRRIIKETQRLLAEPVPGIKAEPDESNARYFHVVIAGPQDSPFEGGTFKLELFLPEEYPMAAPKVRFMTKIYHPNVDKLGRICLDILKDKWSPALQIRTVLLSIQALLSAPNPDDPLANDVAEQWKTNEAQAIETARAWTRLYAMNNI
MEKK2wt PB1 HTS = raises or lowers MEK5 binding to wildtype human MEKK2 PB1 domain; Q9Y2U5; bead flow cytometry, Alexa488-MEK5 binding to MEKK2 WT; actives lie on both sides; binding response (% of control), % at 10 µM; actives 1.1% (n = 290,000); AID 1531; in the data active = binding response below about 67% or above about 130%
MEKK2 mut-MEK5 = signal of MEK5 binding to mutant human MEKK2 PB1 domain | bead flow cytometry, Alexa488-MEK5 binding to MEKK2 mutant | actives 0.35% (n = 290,000) | AID 1530 | percent response, % at 10 µM; in the data active = percent response above about 24%, passing the limit was not always enough
MEKK2wt confirm = raises or lowers MEK5 binding to wildtype human MEKK2, retest | shares compounds with MEKK3 PB1 HTS | bead flow cytometry, Alexa488-MEK5 binding to MEKK2 WT; actives lie on both sides | binding response (% of control), % at 10 µM | actives 2.4% (n = 5,900) | AID 1892; in the data active = binding response below about 16% or above about 210%; inactive = in between
MEKK2mut-MEK5 = signal of MEK5 binding to mutant human MEKK2, retest; bead flow cytometry, Alexa488-MEK5 binding to MEKK2 mutant; percent response, % at 10 µM; actives 2% (n = 5,900); shares compounds with MEKK3 PB1 HTS; in the data active = percent response mostly above about 71%, no sharp cut-off; inactive = mostly below about 38%;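 note: higher means compound restores mutant binding toward wildtype level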
MEKK3-MEK5 inh = confirmation of inhibitors of MEK5 binding to human MEKK3. shares compounds with MEKK3 PB1 HTS. bead flow cytometry, Alexa488-MEK5 binding to MEKK3; hits give low values. binding response (% of control), % at 10 µM. actives 1.8% (n = 5,900). AID 1894;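 active = binding response below 72% of control, or above a set upper limit, though filed actives all read lower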;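 note: 100% = DMSO only wells and 0% = binding blocked by excess unlabeled MEK5; lower values mean stronger disruption of MEK5 binding to MEKK3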
Active calls of the source: *; nt = no result given; [ ] = dose if it differs, or a comment. Shown are actives, neighbours in structure and some others; about 2.3% of the full set was active somewhere.

SMILES	MEKK3 PB1 HTS	UBC13 polyUb	MEKK2wt PB1 HTS	MEKK2 mut-MEK5	MEKK2wt confirm	MEKK2mut-MEK5	MEKK3-MEK5 inh
CCOc1cc(/C=C2\C(=O)N(CCc3ccc(OC)c(OC)c3)C(C)=C2C(=O)OC)ccc1O	60.0*[inhibitor]	-37.5	95.0	-1.0	nt	nt	nt
Cc1cc2cc(CNC(=O)c3cccc([N+](=O)[O-])c3)ccc2n1C	72.0*[inhibitor]	0.6	87.0	5.0	109.0	9.0	101.0
CC(C)(C)c1ccc(OCC(O)CN2CCN(C(=O)c3ccccc3)CC2)cc1 (centres undefined)	105.0	-0.5	105.0	-1.0	nt	nt	nt
COc1ccc(CC(=O)NNc2ncnc3c2cnn3-c2ccccc2)cc1	136.0*	4.7	103.0	0.0	89.0	-2.0	97.0
COc1cc(/C=C2\SC(=N)N(c3ccc(F)cc3)C2=O)ccc1O	100.0	-0.2	102.0	1.0	nt	nt	nt
N#CCN1C(=S)N=C(Nc2cccc(Cl)c2)C12CCCCC2	101.0	-3.6	100.0	0.0	nt	nt	nt
N#Cc1c2n(c(=S)n(-c3ccccc3)c1=O)CCCCC2	98.0	6.0	94.0	-7.0	nt	nt	nt
O=C(CSc1nccn1-c1ccccc1)NO	33.0*[inhibitor]	18.8	70.0	51.0*	105.0	1.0	98.0
Cc1nn2c(N3CCN(C)CC3)cc(C(C)(C)C)nc2c1-c1ccccc1	106.0	24.4	144.0*	23.0	150.0	31.0	106.0
Brc1ccc2[nH]c3c(N4CCc5ccccc5C4)ncnc3c2c1	104.0	28.5	150.0*	35.0	127.0	2.0	104.0
COc1ccc(C(=O)Nc2cc(C(C)=O)c(C)oc2=O)cc1	103.0	-2.7	98.0	-1.0	nt	nt	nt
O=S(=O)(c1ccc(F)c(F)c1)N1CCN(Cc2ccc3c(c2)OCO3)CC1	116.0	-0.3	116.0	15.0	nt	nt	nt
CCN(C(=O)CSc1nncn1-c1ccccc1)c1c(N)n(Cc2ccccc2)c(=O)[nH]c1=O	63.0*[inhibitor]	13.0	89.0	-2.0	102.0	-3.0	103.0
CC(C)C(NS(=O)(=O)c1c(Cl)cccc1Cl)C(=O)OCC(=O)c1c[nH]c2ccccc12 (centres undefined)	77.0	-0.5	-2.0*	76.0*	105.0	9.0	102.0
CCOC(=O)C1CCN(C(=O)c2ccc3c(c2)NC(=O)/C(=C\c2cccc(C)c2)S3)CC1	98.0	-3.7	95.0	-8.0	nt	nt	nt
CCCCCC(=O)Nc1cccc(C2=NOC3(C2)C[C@H](C(N)=O)N(C(=O)CC#N)C3)c1 (some centres undefined)	1.0*[inhibitor]	nt	1.0*[inhibitor]	-14.0	99.0	-12.0	100.0
CCOC(=O)c1c(-c2ccc(OC)cc2)csc1/N=C/N(C)C	136.0*	-3.9	105.0	0.0	99.0	-5.0	97.0
Cc1cc(C)c(OCC(=O)OCC(=O)N2c3ccccc3CC2C)c(C)c1 (centres undefined)	nt	-3.6	nt	nt	nt	nt	nt
COC(=O)CSc1nnc(CNC(=O)c2cc(OC)cc(OC)c2)n1-c1ccc(F)cc1	102.0	3.1	100.0	-2.0	nt	nt	nt
CCc1ccc(N(C(=O)c2ccoc2C)C(C(=O)NC2CCCC2)c2ccc(OC)cc2)cc1 (centres undefined)	103.0	-10.2	101.0	5.0	nt	nt	nt
O=C(c1ccccc1)N1CCN=C1SCc1ccc([N+](=O)[O-])cc1	99.0	5.1	108.0	11.0	nt	nt	nt
O=C(NNc1cc(N2CCOCC2)nc(N2CCOCC2)n1)C12CC3CC(CC(C3)C1)C2	98.0	6.3	95.0	-2.0	nt	nt	nt
Cc1cccc2nc3c(nc12)-c1ccccc1C3=O	94.0	-24.2	92.0	-17.0	nt	nt	nt
O=C(CSc1nnc(-c2ccccc2)n1C1CCCCC1)N1CCCC1	74.0*[inhibitor]	3.6	79.0	-8.0	112.0	8.0	111.0
CN(C)CCSc1nc2cc(S(=O)(=O)N3CCCCC3)ccc2o1	nt	9.2	nt	nt	nt	nt	nt
CCN(CC)S(=O)(=O)c1cc(C(=O)OCC(=O)Nc2cccc(Br)c2)ccc1F	95.0	8.8	123.0	0.0	nt	nt	nt
